Laboratory results published in PubChem BioAssay.
Where “and” joins values, the source holds several entries; their conditions need not be identical. Equal values may be shown once. Calls of active or inactive are those of the source. Unless noted, no stated cut-off is given here; in the data, active means inhibition above about 80%; inactive means the rest.

Assays:
[1] = growth inhibition, single agent or in combination, cell-based, chromothripsis tumors, cisplatin or BGB combos (AID 1671449); details: LFS_MB_P medulloblastoma cells;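 further: cells exposed for 96 hours; 0% = vehicle DMSO and 100% = killing by high DMSO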
[2] = growth inhibition, single agent and combos, cell-based, chromothripsis tumors, cisplatin or BGB combos (AID 1671450); details: HDN33 neuroblastoma cells, stronger effect = higher value;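 further: cells exposed to compound for four days; 0% = vehicle DMSO and 100% = cell killing by high DMSO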
[3] = growth inhibition, single agents and combos, ICB984, cell-based, cisplatin or BGB combos, synergistic combos for chromothripsis tumors (AID 1671451; call rule not given here;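 further: cells exposed for 96 hours before readout; 0% = vehicle DMSO and 100% = killing by high DMSO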); details: ICB984 medulloblastoma cells, drug combinations, stronger effect = higher value
[4] = growth inhibition, single agents and combos, LFS_MB_1R, cell-based, cisplatin or BGB combos, synergistic combos for chromothripsis tumors (AID 1671452); details: LFS_MB_1R medulloblastoma cells, stronger effect = higher value;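 further: cells exposed for 96 hours before readout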
[5] = growth inhibition, single agents and combos, HTB85, cell-based, BGB or cisplatin IC20 combos, synergistic combos for chromothripsis tumors (AID 1671453); details: HTB85 osteosarcoma cells, drug combinations, stronger effect = higher value;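 further: cells exposed for 96 hours before readout; 0% = vehicle DMSO and 100% = high DMSO killing control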
[6] = growth inhibition, single agents and combos, CRL2098, cell-based, BGB or cisplatin IC20 combos, synergistic combos for chromothripsis tumors (AID 1671454); details: CRL2098 osteosarcoma cells, drug combinations, stronger effect = higher value;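 further: cells exposed for 96 h before readout; 0% = vehicle DMSO and 100% = killing by high DMSO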
[7] = growth inhibition, single agents and combos, HD-MB03, cell-based, BGB or cisplatin IC20 combos, synergistic combos for chromothripsis tumors (AID 1671455; in the data active means inhibition above about 83%;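 further: 0% = vehicle DMSO and 100% = high DMSO as cytotoxic control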); details: HD-MB03 medulloblastoma cells, stronger effect = higher value
[8] = growth inhibition, single agents and combos, UWB1.289, cell-based, BGB or cisplatin combos, synergistic combos for chromothripsis tumors (AID 1671456); details: UWB1.289 ovarian carcinoma cells, stronger effect = higher value;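 further: cells exposed to compound for four days; 0% = vehicle DMSO and 100% = killing by high DMSO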
[9] = growth inhibition, single agents and combos, LFS_MB_2R, cell-based, cisplatin combos, synergistic combos for chromothripsis tumors (AID 1671457); details: LFS_MB_2R medulloblastoma cells, stronger effect = higher value;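 further: cells exposed to compound for four days before readout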
[10] = growth inhibition, MDA-MB-436, cell-based, BGB or cisplatin combos, synergistic combos for chromothripsis tumors (AID 1671458; call rule not given here;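 further: cells exposed for 96 hours; 0% = vehicle DMSO and 100% = killing by high DMSO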); details: MDA-MB-436 breast carcinoma growth inhibition, drug combinations, stronger effect = higher value
[11] = UWB1.289_BRCA1 ovarian cancer growth, cell-based, BGB or cisplatin combinations (AID 1671459); details: UWB1.289 BRCA1 ovarian carcinoma, drug combinations, stronger effect = higher value
[12] = drug combination toxicity in non-malignant astrocytes – cell-based, BGB or cisplatin IC20 combos, cytotoxicity control for chromothriptic childhood tumor combination screen (AID 1671460); details: Human astrocytes, viability inhibition, drug combinations, at 0.5 µM, stronger effect = higher value;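 further: cells exposed to compounds for 96 hours before viability readout; 0% = vehicle and 100% = killing control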
[13] = BT084 cell growth, single and combined drugs, ICGC_MB145, cisplatin and BGB IC40 combos (AID 1671461); details: BT084 medulloblastoma cells, drug combinations, stronger effect = higher value;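 further: cells exposed to drugs for 96 hours; 0% = vehicle DMSO and 100% = high DMSO full killing control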
[14] = RCMB18 cell growth, single agent and combined, cisplatin and BGB IC40 combos (AID 1671462); details: RCMB18 medulloblastoma cells, stronger effect = higher value;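 further: cells exposed to compound for four days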
[15] = CRL1545 cell growth, single agent and combined, cisplatin and BGB IC20 combos (AID 1671464); details: CRL1545 osteosarcoma cells, stronger effect = higher value;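 further: cells exposed to compound for 96 hours before readout; 0% = vehicle DMSO and 100% = high DMSO killing control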
[16] = galactose survival enhancers in mitochondrial complex I cybrids – cell-based, galactose medium, ATP luminescence, primary screen (AID 1645843;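 active means z-score of at least 1.8 in each of two replicates, scored against plate mean and spread of sample wells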;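 further: positive z means more ATP and so rescue of galactose-driven cybrid death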); details: complex I mutant cybrid cells, 72 h, stronger effect = higher value
[17] = measured here: combination with BGB IC40, at 0.05 µM
[18] = measured here: with BGB IC20 combination, at 0.5 µM
[19] = measured here: with cisplatin IC20 combination, at 0.5 µM
[20] = measured here: combination with cisplatin, at 0.5 µM
[21] = measured here: combination with cisplatin, at 5 µM

CCCCNNC(=O)c1ccc(Br)cc1
inhibition ([1]; at 0.5 µM, stronger effect = higher value): -28.6% (inactive) and -13.6% (inactive) | inhibition ([1]; measured here: combination with BGB IC20, at 0.005 µM): -3.01% and -23.3% | inhibition ([1]; measured here: combination with BGB IC40, at 0.005 µM): -22.6% and -43.3% | inhibition [1, 17]: -0.924% and -28% | inhibition ([1]; measured here: combination with cisplatin, at 0.5 µM, stronger effect = higher value): -32% and -11.5% | inhibition ([1]; measured here: combination with cisplatin, at 5 µM, stronger effect = higher value): -36.2% and 31.8% | inhibition ([2]; BGB combo, at 5 µM): -6.55% and 1.44% | inhibition ([2]; at 0.5 µM): 0.02% (inactive) and -19.7% (inactive) | inhibition ([2]; cisplatin combo, at 5 µM): 13.1% and 50.6% | inhibition [2, 18]: 3.17% and -28.2% | inhibition [2, 19]: -1.75% and -2.85% | inhibition ([2]; single agent, at 5 µM): 4.48% and -2.92% | inhibition ([3]; BGB IC20 combo, at 0.005 µM): -0.717% and -27.2% | inhibition ([3]; BGB IC40 combo, at 0.005 µM): -41.6% and -37.1% | inhibition ([3]; BGB IC40 combo, at 0.05 µM): -16% and 7.68% | inhibition ([3]; at 0.5 µM): -18.8% (inactive) and -23.4% (inactive) | inhibition ([3]; cisplatin combo, at 0.05 µM): -20.6% and 3.05% | inhibition ([3]; cisplatin combo, at 0.5 µM): -33.8% and -35% | inhibition ([3]; cisplatin combo, at 5 µM): -37.9% and -23% | inhibition ([3]; measured here: 5 uM single agent, at 5 µM): -7.59% and -16.8% | inhibition ([4]; at 0.5 µM): -6.14% (inactive) and -24.9% (inactive) | inhibition [4, 17]: -4.43% and -39.3% | inhibition [4, 20]: 15.7% and -27.4% | inhibition [4, 21]: -45.3% and 33.7% | inhibition ([5]; at 0.5 µM): -6.38% (inactive) and -12% (inactive) | inhibition ([5]; measured here: with BGB IC20, at 0.5 µM): -9.67% and -6.58% | inhibition ([5]; measured here: with BGB IC20, at 5 µM): -16.5% and 39.7% | inhibition ([5]; measured here: with cisplatin IC20, at 0.5 µM): -16.9% and -17.5% | inhibition ([5]; measured here: with cisplatin IC20, at 5 µM): -4.96% and 37.1% | inhibition ([5]; single agent, at 5 µM): 0.402% and 2.14% | inhibition ([6]; at 0.5 µM): -42.1% (inactive) and -78.1% (inactive) | inhibition ([6]; measured here: combination with BGB at IC20, at 0.5 µM): -11% and -84.3% | inhibition ([6]; measured here: combination with cisplatin at IC20, at 0.5 µM): -47% and -80.1% | inhibition ([7]; at 0.5 µM): -7.76% (inactive) and -11.7% (inactive) | inhibition ([7]; measured here: combo with BGB at IC20, at 0.5 µM): -11.6% and -15% | inhibition ([7]; measured here: combo with cisplatin at IC20, at 0.5 µM): -8.41% and -15% | inhibition ([8]; at 0.5 µM): -8.32% (inactive) and -3.86% (inactive) | inhibition ([8]; measured here: inhibition with BGB combination, at 0.05 µM): -23.9% and -19.8% | inhibition ([8]; measured here: inhibition with cisplatin combination, at 0.05 µM): -10.7% and -18.7% | inhibition ([9]; at 0.5 µM): -9.05% (inactive) and -20.7% (inactive) | inhibition [9, 20]: -22% and -6.47% | inhibition [9, 21]: -14.2% and 13.9% | inhibition ([10]; at 0.5 µM): -12.3% (inactive) and -16% (inactive) | inhibition ([10]; measured here: BGB combination, at 0.5 µM): -20.8% and -8.47% | inhibition ([10]; measured here: BGB combination, at 5 µM): -14.9% and -12.9% | inhibition ([10]; measured here: cisplatin combination, at 0.5 µM): -6.74% and -30.9% | inhibition ([10]; measured here: cisplatin combination, at 5 µM): -0.941% and -3.8% | inhibition ([11]; BGB combination, concentration series, at 5 µM): 6.4% and 33.8% | inhibition ([11]; at 0.5 µM): -7.63% (inactive) and -13.8% (inactive) | inhibition ([11]; cisplatin combination, concentration series, at 5 µM): 26% and 52.3% | inhibition [12]: 8.76% (inactive) and -0.16% (inactive) | inhibition ([12]; measured here: combo with BGB IC20): 10.6% and 7.19% | inhibition ([12]; measured here: combo with cisplatin IC20): 16.8% and 11.7% | inhibition ([13]; at 0.5 µM): -6.87% (inactive) and -6.41% (inactive) | inhibition ([13]; cisplatin combination, at 0.5 µM): -5.88% and 9.41% | inhibition ([13]; cisplatin combination, at 5 µM): 5.88% and 9.57% | inhibition ([13]; measured here: BGB IC40 combination 0.05 uM, at 0.05 µM): -2.71% and -30.8% | inhibition ([13]; single agent, at 5 µM): 3.58% and 5.96% | inhibition ([14]; at 0.5 µM): -14.6% (inactive) and -4.43% (inactive) | inhibition ([14]; cisplatin combo, at 5 µM): -8.38% and 43.4% | inhibition ([14]; measured here: BGB IC40 combination, at 0.05 µM): -7.86% and -8.38% | inhibition [14, 20]: -0.38% and 8.6% | inhibition ([14]; single agent, at 5 µM): -15.8% and 24% | inhibition ([15]; at 0.5 µM): -8.18% (inactive) and -0.65% (inactive) | inhibition [15, 18]: -10.3% and -18.8% | inhibition [15, 19]: -7.12% and 6.96% | inhibition ([15]; single agent, at 0.05 µM): -17.3% and -29.7% | inhibition ([15]; single agent, at 5 µM): -21.8% and -15.7%

Cc1cccc2c(C(=O)N3CCC(C)(C)C3)cc(-c3cnc(C4CC4)nc3)nc12
z-score [16]: 2.3 (active)
